Test results: PubChem BioAssay (NCI)
Compounds without any hit were thinned out: in the full panel of roughly 83,000, 20% have a hit.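 48-hour exposure, single concentration, 96-well plates; percent growth endpoint where 0 means no net growth. Active: below 10.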 Unmarked numbers belong to inactive results. The source made the active and inactive calls.

Each compound was assayed on MOLT-4 leukemia (assay: NCI-60 one-dose screen, 48 h (100 = growth as untreated, 0 = no growth, -100 = all killed)). Conditions: 10 µM.
Description: Growth inhibition of the MOLT-4 human tumor cell line is measured as a screen for anti-cancer activity. Cells are grown in 96 well plates and exposed to the test compound for 48 hours. Compounds are tested at a single concentration, which is 10^-5 M for most compounds. The reported endpoint is percent growth (GI% or GIPRCNT), where numbers from 0 - 100% represent growth inhibition, and numbers from -100% - 0 represent cell death. For example, a value of 40 represents 60% growth inhibition. A value of 0 means no net growth occurred over the course of the experiment. A value of -40 indicates 40% of cells at the beginning of the experiment died by the end of the experiment. A value of -100 means all cells are dead at the end of the experiment.
NCI-60 Human Tumor Cell Lines Screen was performed using the standard one-dose NCI protocol, which is described in more detail at https://dtp.cancer.gov/discovery_development/nci-60/default.htm.
Compounds with GIPRCNT values below 10 were considered active. Activity score was based on GIPRCNT using the following formula: […]
Score is 0 for GIPRCNT values of 100 or above, 50 for GIPRCNT values of 0, and 100 for GIPRCNT values of -100.

Row | SMILES | growth
1 | Cc1ccc(Cl)cc1NC(=O)N(C)CCO | 97.5%
2 | O=C(O)c1ccccc1NCc1ccco1 | 104%
3 | COc1cc2c(cc1OC)[C@H](C(=O)O)[C@@H](c1ccc(OC(C)C)c(OC)c1)N(C)C2=O | 94.3%
4 | O=C(Nc1ccccc1)OCCc1ccccc1 | 101%
5 | N=c1c(C(=O)OCc2ccccc2)ncc(CCl)n1O | 97.8%
6 | CCOc1ccc(/C=N/N=C(N)N)cc1OCC | 87.6%
7 | S=C(Nc1ccccc1)N1CCCCC1 | 98%
8 | O=C(O)COCC(=O)O | 99.1%
9 | CCCCOC(OCCCC)c1ccccc1 | 106%
10 | N#C/C(=C\c1cc(O)c(O)c(O)c1)C(N)=O | 73.1%
11 | O=C1Cc2ccccc2C(=O)O1 | 85.4%
12 | O=C(O)/C=C/C(=O)NCc1ccccc1 | 101%
13 | COc1ccc(/C(C#N)=C2C=C/C(=N/O)c3ccccc3\2)cc1 | 19.2%
14 | NC(=O)NC(=O)c1ccc(Cl)cc1 | 102%
15 | Cc1ccc(C(=O)c2ccccc2)c(C)c1 | 116%
16 | CCOC(=O)C/C(C)=N\O | 95.2%
17 | O=[N+]([O-])c1cccc(C(F)(F)F)c1 | 102%
18 | C=CCNc1nnc(C)s1 | 168%
19 | COC(=O)/C=C1\Sc2cc(F)ccc2NC1=O | 92.3%
20 | CCOC(=O)Nc1cc2c(c(N)n1)N=C(c1ccccc1)CO2 | 15.7%

Row | SMILES | growth
21 | O=C(Nc1cccc(NC(=O)Nc2cc(C(F)(F)F)ccc2Cl)c1)Nc1cc(C(F)(F)F)ccc1Cl | 2.16% (active)
22 | CCc1nc(N)nc(N)c1-c1ccc(Cl)cc1 | 56.4%
23 | S=C1CCCCCN1 | 111%
24 | O=c1[nH]n(-c2ccccc2)c(=O)cc1Cl | 95.4%
25 | COc1cccc(/C=N/NC(=S)NC2CC3CCC2C3)c1O (stereo not given) | 44.8%
26 | C=CCNC(=O)c1ccc(OC)cc1 | 102%
27 | OC1CCCc2ccccc21 (stereo not given) | 105%
28 | CC(=O)c1cc2c(cc1F)C(C)(C)CCC2(C)C | 89.1%
29 | CC(=O)NC(N)=S | 77.4%
30 | CN(C)/N=C/c1ccccc1O | 95.9%
31 | Cc1ccccc1C1N=C2Oc3ccccc3C=C2C(=O)N1 (stereo not given) | 44%
32 | COc1ccc(C)cc1OC | 110%
33 | c1ccc(Cc2ccccc2)cc1 | -26.2% (active)
34 | c1cc2cccc3c4cccc5cccc(c(c1)c23)c54 | 105%
35 | CC(=O)OC(C(=O)O)c1ccccc1 (stereo not given) | 95.5%
36 | CC(=O)NCc1cc(C)c(C)cc1C | 96.2%
37 | O=c1cc(-c2ccccc2)[nH]c(=S)[nH]1 | 95.3%
38 | CSC[C@H](NC(=O)COc1cccc2cnccc12)C(=O)NC(Cc1ccccc1)C(O)C(=O)N1CSC[C@H]1C(=O)NC(C)(C)C (stereo not given in full) | 101%
39 | COc1cc(C2c3cc4c(cc3C3OC(=O)C2C3CO)OCO4)cc(OC)c1OC (stereo not given) | -9.4% (active)
40 | CCCCOC(=O)c1ccc(C(C)C)cc1 | 83.3%
